# Source: PubChem BioAssay (Tox21)
# Several values for one entry are separate records, joined by “and”; a condition that tells them apart may be missing. Equal values may be shown once. Results filed as inconclusive are left out. Entries that show only a call come without a potency. More than one record can exist for a structure, and the calls need not agree. Activity calls are given as the source filed them. Calls come from the whole dose curve; as a rule, active = well fitted cell-killing curve with a large enough effect in the repeat runs; inconclusive = weak or mixed curves, or effect the other way; inactive = no such curve, though single readings can be large or run the other way. Residues, ends and D or L forms follow the SMILES beside them.
# Assay: qHTS assay for identifying genotoxic compounds that show differential cytotoxicity against isogenic chicken DT40 cell lines with known DNA damage response pathways - wild type cell line (AID 743012); note: nearly all actives have a fitted effect of over 60% in size
# Conditions: DT40 wild type chicken cells viability, CellTiter-Glo, 40 h; series mostly up to 68.4 µM; activity change, negative = cytotoxicity: at the top concentration
# Description: U.S. Tox21 Program National Center for Advancing Translational Sciences [NCATS] NIH Chemical Genomics Center [NCGC] U.S. Environmental Protection Agency [EPA] National Institutes of Environmental Health Sciences [NIEHS] National Toxicology Program [NTP] U.S. Food and Drug Administration [FDA] Tox21 Assay Overview: DNA repair pathways play a critical role in cellular homeostasis by repairing DNA damage induced by endogenous processes and xenobiotics. Isogenic chicken DT40 cell lines deficient in different DNA repair pathways can be used to identify genotoxic compounds and aid in characterizing the nature of the DNA damage induced. Two DNA repair-deficient cell lines with disrupted genes, Rad54/Ku70 or Rev3, were used to screen the Tox21 10K compound library. Possible genotoxicity was based on the presence of a significant increase in cytotoxicity in one or more of the DNA repair-deficient cell lines compared to that observed in the parental DNA repair-proficient cell line. CellTiter Glo viability assay (Promega, Madison, WI) was used to measure cell viability in these cells after compound treatment. This assay includes the data from the wild type cell line.
# Tox21 Assay Protocol Summary: 300 DT40 wild type cells in 5 uL/well were dispensed into white, solid-bottom 1536-well plates using a Multidrop Combi (ThermoFisher Scientific, Waltham, MA) dispenser. After the assay plates were incubated at 37 C/5% CO2 for approximately 0.5 hour, 23 nL of compounds dissolved in DMSO, positive controls or DMSO only was transferred into the assay plate by a pintool work station (Kalypsys, San Diego, CA). The assay plates were incubated at 37 C/5% CO2 for 40 hours. After 5 uL per well of CellTiter-Glo reagent was added into each well of the assay plates, the plates were incubated for 30 min at room temperature and the luminescence intensity of the plates was measured using a ViewLux (PerkinElmer, Shelton, CT) plate reader.
# Potency is the fitted concentration of half-maximal effect.
Structure (SMILES),Potency,"activity change, negative = cytotoxicity"
c1ccc2[nH]ccc2c1,inactive,–
CCCC(CCC)C(=O)O,inactive,–
CCCNC(=O)NS(=O)(=O)c1ccc(Cl)cc1,inactive,–
OC(Cn1cncn1)(Cn1cncn1)c1ccc(F)cc1F,inactive,–
O=C(O)CCC(=O)O,inactive,–
CC(O)CO (stereo not given),inactive,–
O=C1CN(/N=C/c2ccc([N+](=O)[O-])o2)C(=O)N1,60.9 µM (active),–
O=C1NC(=O)c2ccccc21,inactive,–
Cn1cc[nH]c1=S,inactive,–
Cc1cc(=O)[nH]c(=S)[nH]1,inactive,–
NC(=O)c1ccccc1O,inactive,–
Cc1noc(NS(=O)(=O)c2ccc(N)cc2)c1C,inactive,–
CCCCCCCCCCCCCCCC(=O)O,11.9 µM (active) and inactive,–
COc1c2occc2cc2ccc(=O)oc12,inactive,–
CC(O)CN(CCN(CC(C)O)CC(C)O)CC(C)O (stereo not given),inactive,–
O=S(=O)(O)NC1CCCCC1,inactive,–
Nc1ccc(C(=O)O)cc1,inactive,–
O=C(O)c1cccnc1,inactive,–
COC(=O)[C@H](Cc1ccccc1)NC(=O)[C@@H](N)CC(=O)O (H-Asp-Phe-OMe),inactive,–
C1N2CN3CN1CN(C2)C3,inactive,–

Structure (SMILES),Potency,"activity change, negative = cytotoxicity"
NC(=O)NC1NC(=O)NC1=O (stereo not given),inactive,–
CC(=O)NS(=O)(=O)c1ccc(N)cc1,inactive,–
Cc1ccc(C)c(OCCCC(C)(C)C(=O)O)c1,inactive,–
CCCC(O)C(CC)CO (stereo not given),inactive,–
CCCCC1C(=O)N(c2ccccc2)N(c2ccccc2)C1=O,inactive,–
NNC(=O)c1ccncc1,inactive,–
Nc1ccc(S(=O)(=O)Nc2nccs2)cc1,inactive,–
O=C(O)CS,inactive and 61.6 µM (active),–
Nc1ccc(O)c(C(=O)O)c1,inactive,–
CCCN(CCC)S(=O)(=O)c1ccc(C(=O)O)cc1,–,2.59% (inactive)
OCCc1ccccc1,inactive,–
NS(=O)(=O)c1cc(C(=O)O)c(NCc2ccco2)cc1Cl,inactive,–
COc1ccc2[nH]cc(CCNC(C)=O)c2c1,inactive,–
C[C@]12C=CC(=O)C=C1CC[C@@H]1[C@@H]2[C@@H](O)C[C@@]2(C)[C@H]1CC[C@]2(O)C(=O)CO,–,-17% (inactive)
Cc1ccc(S(=O)(=O)NC(=O)NN2CCCCCC2)cc1,inactive,–
CCCCC(CC)COC(=O)/C=C/c1ccc(OC)cc1 (stereo not given),inactive,–
CC1(C)[C@@H]2CC[C@@]1(C)C(=O)C2,inactive,–
O=C(O)c1[nH]n(-c2ccc(S(=O)(=O)O)cc2)c(=O)c1N=Nc1ccc(S(=O)(=O)O)cc1,inactive,–
CNC[C@H](O)c1cccc(O)c1,inactive,–
O=C(O)c1cc(N=Nc2ccc(S(=O)(=O)Nc3ccccn3)cc2)ccc1O,inactive,–
